Our source for the outcome and AC50 values is PubChem BioAssay (EPA / NIEHS).

The source holds several records for some structures; these can differ, active in one and inactive in another. Active and inactive are the calls of the source. The calls were made as follows: active = hit-call score of the fitted dose curve at least 0.9, where 1 is the maximum; inactive = score below 0.9.

One may read the AC50 as the concentration giving half of the maximal activity seen.

Read-out in this test: JUN Transcription Factor, JUN (gene 3725)
Nature of the test: LTEA_HepaRG_JUN: Life Technologies and Expression Analysis (LTEA) Assay for JUN Transcription Factor using HepaRG (AID 2283513). Particulars: mRNA level, 48 h; actives raise or lower the signal. As to the method:
LTEA_HepaRG is a cell based, multiplexed-readout assay that uses HepaRG, a human liver cell line, with measurements taken at 48 hours after chemical dosing on a 96-well plate.LTEA_HepaRG_JUN is one of 102 assay component(s) measured in the LTEA HepaRG cell culture assay. It is a marker of Cell proliferation, survival, death.Data from the assay component LTEA_HepaRG_JUN was analyzed into 1 endpoint. This assay endpoint, LTEA_HepaRG_JUN, was analyzed with bidirectional fitting relative to DMSO as the negative control and baseline of activity. Using a type of inducible reporter, measures of mRNA induction for gain or loss-of-signal activity can be used to understand regulation of transcription factor activity. To generalize the intended target to other relatable targets, this assay endpoint is annotated to the dna binding intended target family, where the subfamily is basic leucine zipper.
A total of 1060 chemcials from the ToxCast library were tested in eight-point concentration-response experiments. Cell culture and cytotoxicity assays were conducted at Thermo Fisher Scientific's Custom Services facility (Madison, WI). A single lot of human HepaRG cells (Thermo Fisher Scientific, Frederick, MD) was used for the cell culture experiments. 96-well format collagen type I coated plates of human HepaRG cells were prepared using established methods. Briefly, cryopreserved HepaRG cells were thawed, plated at a density of approximately 100,000 cells/well in HepaRG Thaw, Plate, and General Purpose media (HPRG770, Thermo Fisher Scientific), and incubated for 48 hours. 0.5% DMSO was selected as vehicle control to balance the requisite need of DMSO in HepaRG cultures to maintain differentiation (for example, baseline metabolism, proportions of hepatocytes vs. cholangiocytes), while enabling further hepatic receptor pathway activation (for example, PXR and CAR) in response to chemical exposure. 48 hours after plating, the culture medium was replaced with HepaRG Serum-Free Incudtion Media. Cells were exposed to each test chemical in duplicate and maintained in CO2 incubators for another 48 hours. Chemical plates were thawed to room temperature and 200x concentrations of treatment groups were prepared. 8-point conentration-reponse curves were made with the highest exposure at 100 uM, followed by half-log dilutions, all in 0.5% DMSO. Each test plate contained variouse controls, induction positive controls (1mM phenobarbital), cytotoxicity positive controls ([…] aflatoxin B1), vehicle controls (0.5% DMSO), and total lysis controls (0.5% DMSO). Cell morphology images were taken using an Essen IncuCyte FLR automated microscope, with six 96-well plates imaged in about 24 minutes. Images were captured and exported and JPEG files. Spent culture media was transfered to black-well plates for the LDH assay, and remaining media was sorted at -80 C for later use. Cells were treated with RLT buffer and frozen until shipped for gene expression analysis. Total RNA was isolated from the cell suspension in 75 uL of Buffer RLT (Qiagen, Germantown, MD 20874) by Quintiles/Expression Analysis (Durham, NC) using a custom isolation procedure. Total RNA from each plate well was transferred to a preamplification plate. Fluidigm's 96.96 Dynamic ArrayTM (Fluidigm, Amsterdam, the Netherlands) technology was used for gene expression analyses by quantitative reverse transcription polymerase chain reaction (qRT-PCR, performed by Quintiles/Expression Analysis, Durham, NC)89. Standard TaqManTM Assays (Applied Biosystems/ThermoFisher Scientific, Foster City, CA) were used to assess the expression of 93 genes selected based on their selectivity and sensitivity to important hepatic receptors known to be modulated by environmental chemicals; importance in human hepatocyte functionality; and hepatotoxicity. […]
As for `NC(=O)O`, the result was inactive.

On to `O=C(O)C(F)(F)C(F)(F)C(F)(F)C(F)(F)C(F)(F)C(F)(F)C(F)(F)C(F)(F)C(F)(F)C(F)(F)F`, for which the compound was classed as inactive.

For the compound `C=C(C)C(=O)[O][Sn]([CH2]CCC)([CH2]CCC)[CH2]CCC`, the AC50 was 6.54 µM (active).

As to `ClCC(Cl)CCl`, the call was inactive.

Turning to `CCOP(=S)(OCC)SCSP(=S)(OCC)OCC`, the result was inactive.

Take `CCN1CCC2(CC1)COc1cc3c(cc12)N(C(=O)c1ccc(-c2ccc(-c4nnc(C)o4)cc2C)cc1)CC3`: the concentration at half-maximal activity (AC50) is 18.2 µM (active).

As for `COc1cc(-c2ccc(N)c(OC)c2)ccc1N`, the concentration at half-maximal activity (AC50) is 50 µM (active) and the call was inactive.

Consider `CC(C)(c1ccccc1)c1ccc(O)c(C(C)(C)c2ccccc2)c1`, for which the result was inactive.

As to `CC(=O)[O][Hg][c]1ccccc1`, the concentration at half-maximal activity (AC50) was 12.7 µM (active).

For `CCC(C)(C)c1ccc(O)c(C(C)(C)CC)c1`, the outcome was inactive.

Consider `O=[N+]([O-])c1ccc(O)c([N+](=O)[O-])c1`, for which the outcome was inactive.

Regarding `O=C(O)C(Cl)(Cl)Cl`, the compound was classed as inactive.

As for `O=c1[nH]c(=O)[nH]c(=O)[nH]1`, the compound was called inactive.

Take `Cn1sc(Cl)cc1=O`: the compound was called inactive.

Regarding `CCCCCCCCc1ccc(O)cc1`, the result was inactive.

In the case of `CC(C)(C)c1cc(O)ccc1O`, the compound was called inactive.

For `C[C@]12CCC(=O)C[C@@H]1CC[C@@H]1[C@@H]2CC[C@]2(C)[C@@H](O)CC[C@@H]12`, the compound was called inactive.

For `CC(C)(C)CC(C)(C)c1ccc(O)cc1`, the result was inactive.

In the case of `C[C@@H]1C[C@@H]([C@H](O)CC2CC(=O)NC(=O)C2)C(=O)[C@@H](C)C1`, the AC50 is 30 µM (active).

Consider `O=C(O)C(F)(F)C(F)(F)C(F)(F)C(F)(F)C(F)(F)C(F)(F)F`, for which the result was inactive.

As to `C=CC(=O)OCCCCCC(C)C`, the compound was classed as inactive.

`CCOP(=S)(OCC)Oc1nc(Cl)c(Cl)cc1Cl`: the outcome was inactive.

Take `CN(C)N=O`: the outcome was inactive.

As to `ClC1(Cl)C2(Cl)C3(Cl)C4(Cl)C(Cl)(Cl)C5(Cl)C3(Cl)C1(Cl)C5(Cl)C24Cl` (configuration not stated), the call was inactive.

Consider `O=C1C2(Cl)C3(Cl)C4(Cl)C(Cl)(Cl)C5(Cl)C3(Cl)C1(Cl)C5(Cl)C24Cl` (configuration not stated), for which the AC50 was 91.1 µM (active).

In the case of `Cc1ccccc1N`, the outcome was inactive.

With `CC12CC1(C)C(=O)N(c1cc(Cl)cc(Cl)c1)C2=O` (configuration not stated), the result was inactive.

With `CCC(=O)C(CC(C)N(C)C)(c1ccccc1)c1ccccc1` (configuration not stated), the outcome was inactive.

Take `CC(C)(OO)c1ccccc1`: the compound was called inactive.

For the compound `O=C(Nc1ccc2[nH]ccc2c1)c1cc2cc(F)ccc2n1Cc1cccc(F)c1`, the AC50 is 50 µM (active).

`Oc1cccc2cccnc12`: the result was inactive.
